TSHR antag: blocks TSH signaling through the human TSH receptor; P16473; TSHR-expressing cells, TSH-stimulated cAMP HTRF, 2 h; stronger effect = lower value; activity change, negative = inhibition, % at 11.5 µM; 0.2% of 330,000 active; AID 504810;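 active = activity change below a set negative limit, meaning inhibition stronger than a set level, cut at about -70% in these data; inconclusive = activity change between two set negative limits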; note: % is set by controls: 0 for no effect and ±100 for the full control effect
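Freshly harvested TSHR cells receive pin-tooled compound, then EC80 TSH at 4nM final. After 2 hours at 37 deg C, antibody in lysis buffer and cAMP-d2 are added; 30 minutes at ambient temperature precede the HTRF read.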
p53 reactivator: mutant p53 re-activation in reporter cells. 0.063% of 320,000 active. Potency, µM (series often up to 92.2 µM), for the others: top-dose activity change, positive = activation, actives largely listed as activators. H1299 p53-A138V BP100-luciferase reporter, luminescence, 24 h; note: potency is the fitted concentration of half-maximal effect; % of control where 0% means no effect; nearly all actives have a fitted effect of over 45% in size
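H1299 (p53-null), stable ts p53-A138V + BP100-Luc; 1000 cells/well, Opti-MEM/10% FBS; cpd 4 pt, 1:5; 24 h, 37 deg C, 5% CO2; detection reagent 10 min RT; luminescence.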
TCR activator: T cell receptor activation; primary human leukocytes, anti-CD3, IL-2 HTRF, 48 h; Potency, µM (series often up to 9.22 µM), for the others: at the highest dose activation of IL-2 secretion, usual class: activators; 330,000 tested, under 10 active; note: % of control where 0% means no effect
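Activity was scored as IL-2 release from primary human leukocytes given only a TCR signal (a-CD3 beads) plus compound for 48 hr. Detection used a two-antibody HTRF format read at 665nm.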
BRCA1 expr up: BRCA1 expression activation; AID 624202; Potency, µM (doses to about 46.1 µM), without a hit: at the highest dose activation, usual class: activators; MCF7-BRCA1-FFLuc reporter, luminescence, 48 h; response scale: scaled: vehicle 0%, 10 µM genistein 100%; 1.1% of 380,000 active; note: potency is the fitted concentration of half-maximal effect; nearly all actives have a fitted effect of over 80% in size
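Luminescence from a BRCA1-driven firefly luciferase in MCF7 cells was read after 48 h compound exposure at 37 C. Data normalized against DMSO and a 10microM genistein activation control, then curve-fitted across the titration.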
N370S GC: inhibitors or activators of N370S glucocerebrosidase for Gaucher disease | Potency, µM (doses to about 59.4 µM), inactives show at the highest dose activity change, negative = inhibition, usual class: inhibitors | P04062 | 0.092% of 330,000 active | N370S GC spleen homogenate, 4MU-glucoside fluorescence;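 note: potency is the fitted concentration of half-maximal effect; 0% = full enzyme activity and -100% = no enzyme basal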
GLS inh: blocks human kidney-isoform glutaminase activity; Potency, µM (series often up to 45.5 µM), for inactives: top-dose activity change, negative = inhibition, most hits filed as inhibitors; O94925; GLS enzymatic activity, qHTS titration; AID 624170; 0.21% of 410,000 active; note: potency is the fitted concentration of half-maximal effect; % is set by controls: 0 for no effect and ±100 for the full control effect
Target sequence (O94925 whole entry, looked up, canonical isoform): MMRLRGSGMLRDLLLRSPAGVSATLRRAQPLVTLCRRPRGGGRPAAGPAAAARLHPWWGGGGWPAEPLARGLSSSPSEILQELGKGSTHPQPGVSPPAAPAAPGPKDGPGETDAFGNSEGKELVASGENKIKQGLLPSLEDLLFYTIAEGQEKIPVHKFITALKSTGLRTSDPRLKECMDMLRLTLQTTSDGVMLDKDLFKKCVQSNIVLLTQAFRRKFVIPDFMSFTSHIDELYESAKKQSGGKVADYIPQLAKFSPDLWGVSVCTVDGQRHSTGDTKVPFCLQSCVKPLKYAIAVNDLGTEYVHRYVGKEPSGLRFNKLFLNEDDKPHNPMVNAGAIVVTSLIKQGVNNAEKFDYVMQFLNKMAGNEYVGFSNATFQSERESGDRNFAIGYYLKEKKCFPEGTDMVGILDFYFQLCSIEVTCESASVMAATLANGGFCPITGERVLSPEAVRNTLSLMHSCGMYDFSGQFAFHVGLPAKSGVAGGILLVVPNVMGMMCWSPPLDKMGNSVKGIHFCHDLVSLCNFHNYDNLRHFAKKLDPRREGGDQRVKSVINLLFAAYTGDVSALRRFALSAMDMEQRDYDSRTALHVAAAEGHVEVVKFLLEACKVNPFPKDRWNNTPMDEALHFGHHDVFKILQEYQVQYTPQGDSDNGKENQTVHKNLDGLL
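Read-out is an Amplex red fluorescence increase coupled through glutamate oxidase and HRP, measured before and after 30 min room-temperature incubation. hKGA is in 45 mM KH2PO4 (pH 8.2) with 0.02% Tween-20; glutamine added as 1mM solution.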
* marks the source's active call; other numbers are inactive results; u = inconclusive; x = not tested or not shown; [ ] = dose if it differs, or a comment. Most compounds without a hit are left out; they make up all but 1.4% or so of the library. Unless noted, calls come from the whole dose curve; as a rule, active = well fitted curve in the direction sought with a large enough effect; inconclusive = small, poorly fitted or top-dose-only effect, or another doubt; inactive = no such curve, though single readings can be large; an effect the other way counts as inactive or inconclusive.

SMILES | TSHR antag | p53 reactivator | TCR activator | BRCA1 expr up | N370S GC | GLS inh
O=C(N/N=C/c1ccccc1[N+](=O)[O-])c1cccs1 | -6 | 20% | -2% | u | -18% | 3%
O=C(c1ccc2c(c1)OCO2)N1CCN(c2ccc(Cl)cc2)CC1 | -1 | -1% | 0% | -26% | 3%[2.35 µM] | 12%
O=S(=O)(c1ccc(Cl)cc1)c1nc(-c2ccco2)oc1SCc1ccc(F)cc1 | x | x | x | x | x | -7%
Cc1cccc(NC(c2cccc(Cl)c2)c2ccc3cccnc3c2O)n1 (stereo not drawn) | x | x | x | x | x | 0%
CCOc1ccccc1CNC(=O)c1oc2c(c1C)-c1[nH]ncc1CC2 | x | x | x | x | x | 4%
CC1(C)CC(=O)C=C(c2ccc(-c3ccccc3)cc2)C1 | -32 | u | -1% | 10µM* | x | 1%
CN(C)c1ccc(/C=C(\C#N)c2ccccc2)cc1 | 2 | u | 8% | 2.8µM* | 16% | 7%
Cn1c(CNC(=O)C(Cc2ccccc2)NC(=O)c2ccccc2F)cc(=O)n(C)c1=O (stereo not drawn) | 2 | 4% | -1% | 3% | -1% | -3%
O=c1cc(-c2ccc(O)cc2)oc2cc(OC3OC(CO)C(O)C(O)C3O)c(C3OC(CO)C(O)C(O)C3O)c(O)c12 (stereo not drawn) | x | x | x | x | -9% | x
Cc1ccccc1Nc1nc(NCc2ccco2)c2ccccc2n1 | -17 | u | 6% | -43% | 20µM* | 5%
Cn1c(=O)n(CCOc2ccccc2Cl)c2ccccc21 | 2 | u | -17% | 5µM* | 20% | 3%
Nc1nonc1-n1nnc(C(=O)N/N=C/c2ccc(OCc3cccc(Cl)c3)cc2)c1CN1CCCCC1 | 0 | u | -9% | 2.5µM* | 3% | -5%
Nc1nc(Nc2ccccc2)sc1C(=O)c1ccccc1 | 8 | u | 2% | -28% | 1% | u
CCN(CC)C(=O)CCc1nnc(Cc2cccc(C(F)(F)F)c2)o1 | -3 | 7% | 1% | 10µM* | 3% | -12%
CSCC[C@H](NC(=O)[C@H](CC(C)C)NC(=O)[C@H](Cc1c[nH]c2ccccc12)NC(=O)[C@H](CCC(N)=O)NC(=O)[C@@H](NC(=O)[C@H](Cc1ccccc1)NC(=O)[C@H](CC(=O)O)NC(=O)[C@H](CCC(N)=O)NC(=O)[C@H](C)NC(=O)[C@H](CCCNC(=N)N)NC(=O)[C@H](CCCNC(=N)N)NC(=O)[C@H](CO)NC(=O)[C@H](CC(=O)O)NC(=O)[C@H](CC(C)C)NC(=O)[C@H](Cc1ccc(O)cc1)NC(=O)[C@H](CCCCN)NC(=O)[C@H](CO)NC(=O)[C@H](Cc1ccc(O)cc1)NC(=O)[C@H](CC(=O)O)NC(=O)[C@H](CO)NC(=O)[C@@H](NC(=O)[C@H](Cc1ccccc1)NC(=O)[C@@H](NC(=O)CNC(=O)[C@H](CCC(N)=O)NC(=O)[C@H](CO)NC(=O)[C@@H](N)Cc1cnc[nH]1)[C@@H](C)O)[C@@H](C)O)C(C)C)C(=O)N[C@@H](CC(N)=O)C(=O)N[C@H](C(=O)O)[C@@H](C)O | x | x | x | x | -1% | x
Clc1ccc(COn2nnc3ccccc32)c(Cl)c1 | x | x | 2% | 5.6µM* | -13% | -19%
N#CCCN1CCN(C(=S)c2ccc(-c3cccc(Cl)c3)o2)CC1 | -1 | 4% | 6% | 10µM* | -2% | 2%
COc1ccc(C(=O)C[n+]2ccc(Cl)c3ccc(Cl)cc32)cc1 | x | x | x | 7% | x | x
CCN(CC)c1ccc(/C=N/NC(=O)c2ccc(O)cc2)cc1 | x | x | x | x | -10% | x
CS(=O)(=O)N1CCN(c2nc3ccccc3s2)CC1 | 16 | u | x | 13µM* | -1% | -3%
O=[N+]([O-])c1cccc2ccc(/C=C/c3ccc(Cl)cc3)nc12 | 1 | u | 0%[46.1 µM] | -64% | 10% | 6%
Cc1nc(-c2ccc(NC(=O)Cc3ccccc3)cc2)cs1 | 7 | 25% | 4% | 8.9µM* | -9% | -1%
Cc1ccc(CCNC(=O)C2CCN(S(=O)(=O)c3cccc4cccnc34)CC2)cc1 | -107* | -9% | 5% | -2% | -14% | 1%
COc1ccc(CNC(=O)c2cc3c(=O)oc4ccc(C)cc4c3s2)c(OC)c1 | x | x | x | 0% | x | -1%
COc1ccc(-n2c(C)cc(/C=C3\SC(=O)NC3=O)c2C)cc1 | -4 | u | 4% | 11µM* | -13% | -20%
N/C(=N\OC(=O)COc1ccccc1)c1ccccn1 | 14 | u | -2% | 13µM* | 21% | 16%
O=C1C2C3C=CC(CC3)C2C(=O)N1/N=C/c1c[nH]c2ccccc12 (stereo not drawn) | 2 | u | -2% | 8.9µM* | -1% | -3%

Assay outcomes (PubChem BioAssay)
